Screening data: PubChem BioAssay, several laboratories
PfHsp90 set2 – growth inhibition of yeast expressing Plasmodium Hsp90; S. cerevisiae expressing PfHsp90, BacTiter-Glo ATP, 48 h; yeast lacking PDR1 and PDR3 efflux regulators; inhibition, % at 9.4 µM; hit rate 0.32% among 310,000;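 active = every replicate shows inhibition above about 80%, whatever the replicate mean, limit read from the data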;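 also: 0% = DMSO neutral controls and 100% = 20 µM radicicol positive controls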
tim10-1 inh – growth inhibitors of tim10-1 mutant yeast; hit rate 2.2% among 330,000; inhibition, % at 20 µM; S. cerevisiae tim10-1 ts strain growth, BacTiter-Glo, 24 h;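 active = inhibition of at least 40%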;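 also: mutant grown at 25 °C; 0% = DMSO wells with yeast and 100% = wells holding no yeast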
ATG4B inh – ATG4B (human) cysteine protease inhibition | ATG4B cleavage of LC3-PLA2, NBD-HPC fluorescence, 1 h | inhibition, % at 8.33 µM | hit rate 0.51% among 340,000 | Q9Y4P1 | AID 504462; in the data active = inhibition above about 40%
Target sequence (Q9Y4P1 whole entry, looked up): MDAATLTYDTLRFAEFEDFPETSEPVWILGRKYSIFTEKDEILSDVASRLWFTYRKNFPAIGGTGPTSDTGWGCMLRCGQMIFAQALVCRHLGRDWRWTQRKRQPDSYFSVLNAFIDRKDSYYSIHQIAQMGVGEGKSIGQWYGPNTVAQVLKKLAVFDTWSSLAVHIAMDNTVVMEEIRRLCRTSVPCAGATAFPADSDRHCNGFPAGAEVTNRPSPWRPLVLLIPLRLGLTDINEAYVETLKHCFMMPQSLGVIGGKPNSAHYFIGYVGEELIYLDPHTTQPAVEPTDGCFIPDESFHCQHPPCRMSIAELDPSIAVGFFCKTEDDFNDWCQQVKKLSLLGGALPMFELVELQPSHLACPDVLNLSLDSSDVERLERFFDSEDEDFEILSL
TIM10 inh – TIM10 yeast growth inhibition; S. cerevisiae TIM10 strain growth, BacTiter-Glo luminescence, 24 h; inhibition, % at 10 µM; hit rate 1.4% among 330,000; AID 463195;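 active = inhibition of 40% or more at the single tested concentration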;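 also: wild-type TIM10 isogenic control strain grown at permissive 25 °C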
tim23-1 inh – tim23-1 yeast growth inhibition; hit rate 1.3% among 330,000; S. cerevisiae tim23-1 growth, BacTiter-Glo luminescence, 24 h; inhibition, % at 20 µM;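 active = growth inhibition of the mutant yeast at or above 50%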;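 also: temperature-sensitive mutant grown at 25 °C; plate controls were DMSO-treated mutant yeast for no effect and medium wells lacking yeast for full effect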
SKKanGAS inh – SKKanGAS growth inhibition. S. pyogenes SKKanGAS, kanamycin growth, BacTiter-Glo, 6 h. inhibition, % at 7.5 µM. hit rate 1.3% among 300,000;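 active = mean replicate score, as percent of positive control median, at least 50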;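 also: strain carries kanamycin resistance gene driven by streptokinase promoter and grows in 40 µg/ml kanamycin; loss of luminescence reflects streptokinase promoter inhibition or plain growth inhibition; 0% = median of DMSO wells and 100% = positive control at its reference dose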
The depositor's hits bear a star; x = no result given. Most compounds without a hit are left out; they make up all but 4.7% or so of the library.

SMILES	PfHsp90 set2	tim10-1 inh	ATG4B inh	TIM10 inh	tim23-1 inh	SKKanGAS inh
CCCCCCCCCCCCCCCCn1cc[n+](CC(C)=O)c1	105*	x	32	x	x	x
Cc1cc(C(C)(C)CC(C)(C)C)ccc1OCCOCC[N+](C)(C)Cc1ccccc1	113*	5	12	8	23	x
Cc1ccc(O)c(N=Nc2ccc(S(=O)(=O)N3CCOCC3)cc2)c1	-29	29	0	20	17	-4
CC(/C=C1\SC(=Nc2cccnc2)NC1=O)=C\c1ccccc1	10	16	18	29	31	56*
Oc1c(CN2CCCCC2)cc(Br)c2cccnc12	104*	11	-1	24	21	58*
Cc1ccc(C(=O)Nc2oc(-c3ccccc3)cc2C#N)cc1	-24	12	3	-30	12	-1
C/C(=N\NC(=O)c1cc(C)nc2ccccc12)c1ccco1	1	-4	1	9	14	4
CCOc1cc(/C=N/NC(=O)CSc2nncn2C)ccc1OCC(N)=O	9	-8	-12	2	-4	-6
Cc1cc(C)n(-c2nc3sc4c(c3c(=O)[nH]2)CCCC4)n1	x	x	x	x	x	93*
CCCn1c(NC(=O)C2CCN(S(=O)(=O)c3cccs3)CC2)nc2ccccc21	0	34	18	24	7	51*
CSCc1cc(N(C)c2ccccc2)nc(-c2ccccn2)n1	-9	-41	3	19	-56	75*
CC1CCN(c2cc(C#N)c(C#N)cc2[N+](=O)[O-])CC1	x	14	3	3	-12	10
CCCCn1c(O)c(/C=C2\C=NN=C2c2ccccc2)sc1=S	0	38	17	9	29	11
N#CCN1C(=O)C2CCCN2c2ccc(S(=O)(=O)N3CCOCC3)cc21 (stereo not given)	-15	0	-9	-8	16	3
O=C(Nc1nc(-c2ccccn2)cs1)Nc1ccc(F)cc1F	-2	14	1	32	14	90*
Cn1c(C(=O)N2CCN(c3nc4ccccc4s3)CC2)cc2sccc21	10	2	-16	-1	10	8
Oc1c(N=NC(=S)Nc2ccccc2F)c2ccccc2n1Cc1ccccc1Cl	-11	23	-7	27	31	x
Cc1cccc(OCC(=O)Nc2ccc3c4c(cccc24)CC3)c1C	-24	2	-9	4	-9	-8
CC(=NCC1CCNCC1)C1=C(O)CC(C)(C)CC1=O	5	13	-9	-3	-3	-3
Cc1cc(C)nc(NC(=O)c2ccc([N+](=O)[O-])o2)n1	-5	36	-2	15	25	5
CCCCn1c(-c2nonc2N)nc2ccccc21	-10	-16	-5	-10	0	-26
Cc1cccc(OCC(=O)Nc2cc(NC(=O)COc3cccc(C)c3C)cc(C(=O)O)c2)c1C	-26	20	1	4	9	19
CCCc1nnc(NC(=O)c2c(O)c3cccc4c3n(c2=O)CCC4)s1	x	-8	x	4	-22	87*
CCC1CCc2sc(C(=O)N3CCCN(C)CC3)cc2C1 (stereo not given)	7	26	10	9	-7	-8
Cc1onc(-c2c(F)cccc2Cl)c1C(=O)NCc1ccc2c(c1)OCO2	-8	4	-10	-3	1	59*
SMILES	PfHsp90 set2	tim10-1 inh	ATG4B inh	TIM10 inh	tim23-1 inh	SKKanGAS inh
O=C(O)c1ccc(N2C(=O)CC(SC(=NCc3ccc4c(c3)OCO4)Nc3ccc(F)cc3)C2=O)cc1 (stereo not given)	27	17	10	-3	12	59*
N#Cc1cccc(NCC(=O)Nc2cccc(S(=O)(=O)N3CCCCC3)c2)c1	x	-1	-21	1	12	x
O=C(NC1CC1)c1ccc(CS(=O)c2ccccc2)o1 (stereo not given)	x	-3	3	4	1	-2
CC1OC(CC(=O)O)CC2=C1C(=O)c1c(O)cccc1C2=O (stereo not given)	106*	x	8	x	x	x
Clc1ccccc1Sc1ccc(-c2ccccn2)s1	x	1	-3	0	20	62*
O=C(OCc1ccc(COC(=O)c2ccc(O)cc2)cc1)c1ccc(O)cc1	7	22	8	11	14	58*
CC1(C)CC[C@]2(C(=O)O)CC[C@]3(C)C(=CCC4[C@@]5(C)CC[C@H](O)C(C)(C)C5CC[C@]43C)C2C1 (stereo not given in full)	6	x	-10	x	x	105*
CCc1c(C)nc(Nc2nc(C)c3ccc(OC)cc3n2)[nH]c1=O	6	31	-1	31	42	2
CCOc1ccc(C(=O)NC(=S)N(Cc2ccccc2)Cc2ccccc2)cc1	x	x	31	x	x	98*
CCn1c(-c2csc3ccccc23)n[nH]c1=S	-10	31	13	23	23	-3
COc1ccc(CN(CCC#N)C(=S)NC(=O)c2ccccc2)cc1	-19	5	-2	1	11	14
Cc1c(OCC(=O)C(C)(C)C)ccc2c(-c3ccccc3)cc(=O)oc12	96*	-28	-6	-108	2	2
COc1ccccc1N(C(=O)CCl)c1cn(C(C)=O)c2ccccc12	13	31	-2	35	36	5
O=C(/C=C/c1ccccc1[N+](=O)[O-])Oc1ccccc1	x	4	x	12	17	-2
CC(=O)c1cccc(NC(=O)C(C)OC(=O)C2CCC2)c1 (stereo not given)	-14	-4	-11	-1	-12	-2
CCCCCCOC(=O)/C=C/c1c(C)[nH]c(=O)[nH]c1=O	0	9	3	1	3	86*
COc1ccc(CN(C)S(=O)(=O)c2nnc(NC(=O)c3ccccc3Br)s2)cc1	-5	20	27	20	14	59*
Brc1cc(-c2ccccc2)nc(-c2ccccc2)n1	x	-2	0	14	4	51*
Cn1nc(-c2ccccc2)c(CSc2ccccc2)c1Cl	-9	7	31	4	-4	62*
N#C/C(=C/c1ccc(O)cc1)C(=O)NCc1ccc(Cl)cc1	103*	-15	3	17	6	11
CC(=O)C(=Nc1ccc(Cl)cc1Cl)NNc1cccc(Cl)c1	-21	15	-11	6	-3	52*
O=C1NC(=S)N/C1=C/c1cccn1-c1ccc([N+](=O)[O-])cc1	7	-1	31	4	8	4
CCC(=O)Nc1nc2ccccc2n1Cc1ccc(Cl)cc1	8	8	-1	16	5	62*
